Compound activity as filed in PubChem BioAssay.
TPT1 inhibitor: blocks Candida albicans tRNA 2'-phosphotransferase. recombinant caTPT1, FP RNA substrate dephosphorylation. 300,000 tested, 0.81% active. AID 1962. inhibition, % at 5 µM;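 active means inhibition above the mean of all tested compounds plus 3 SD, set per screening campaign, cut at about 24% in these data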;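 further: plate controls were DMSO alone for no effect and ferristatin control at 100 nM for full effect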
dFosB act: enhances mouse delta FosB homodimer DNA binding | AID 493131 | purified delta FosB, TAMRA-CDK5 oligo fluorescence polarization; percent of positive-control signal above neutral wells | P13346 | activation, % at 25 µM | 340,000 tested, 0.99% active;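 active means mean activation above about 17%, with every replicate also reaching it, limit read from the data, passing the limit was not always enough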
Target sequence (P13346 whole entry, looked up): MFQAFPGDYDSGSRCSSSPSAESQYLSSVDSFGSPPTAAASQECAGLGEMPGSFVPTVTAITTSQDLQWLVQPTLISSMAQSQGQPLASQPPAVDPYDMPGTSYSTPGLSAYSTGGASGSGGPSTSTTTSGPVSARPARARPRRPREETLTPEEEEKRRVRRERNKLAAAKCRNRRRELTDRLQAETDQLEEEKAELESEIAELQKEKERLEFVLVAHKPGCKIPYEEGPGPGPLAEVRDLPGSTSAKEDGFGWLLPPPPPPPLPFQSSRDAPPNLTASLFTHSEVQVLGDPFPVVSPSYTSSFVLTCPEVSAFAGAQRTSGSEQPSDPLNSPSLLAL
Rpn11 inh: inhibitors of human proteasome Rpn11; O00487; human 26S proteasome, Ub4-pepOG fluorescence polarization; 20S core pre-blocked with epoxomicin; inhibition, % at 20 µM; 360,000 tested, 0.59% active; AID 588493;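 active means inhibition at 20 µM, scaled to each plate's controls, above about 33%, limit read from the data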
ZTA DNA inh: counter-screen for EBNA-1 inhibitors: inhibitors of Epstein-Barr virus ZTA; 320,000 tested, 0.15% active; AID 2234; ZTA-DNA binding, fluorescence polarization; inhibition, % at 11 µM; P03206; in the data active means inhibition above about 33%
NR3A LBD binder: NR3A (human) ligand-binding domain modulation | Tm shift relative to glycine control, % at 25 µM | AID 1259313 | NR3A LBD differential scanning fluorimetry, Tm shift; 0% = protein alone, 100% = glycine-bound protein | 340,000 tested, 2.5% active;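 active means melting temperature shift of at least 10% of the positive control shift, at one fixed dose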
EBNA-1 inh: blocks EBNA-1 binding to DNA | EBNA-1 DNA binding, fluorescence polarization | inhibition, % at 14.8 µM | 300,000 tested, 0.34% active | AID 1950; in the data active means inhibition above about 28%
caTPT1 confirm: confirmation of Candida albicans TPT1 inhibitors; shares compounds with TPT1 inhibitor; recombinant caTPT1, fluorescence polarization, RNase T1 coupled; inhibition, % at 5 µM; 2,400 tested, 74% active; AID 2149;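 active means inhibition above the primary screen limit, the mean inhibition of all tested compounds plus 3 SD, cut at about 25% in these data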
RNase T1 counter: counter-screen for TPT1 inhibitors: inhibitors of Aspergillus oryzae RNase T1; shares compounds with TPT1 inhibitor; RNase T1 cleavage, fluorescence polarization, 1536-well; inhibition, % at 5 µM; 2,400 tested, 83% active; AID 2153;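 active means inhibition above the solvent-only control well mean plus 3 SD, limit set per screening run, cut at about 23% in these data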;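 further: plate controls were DMSO wells with enzyme for no effect and wells without RNase T1 for full effect; inhibitors block cleavage so intact labeled substrate keeps polarization high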
Active calls of the source: *; . = no result given; + = active, no number. In the library only some 4.5% were active in any assay of this set; here they are far more common.

SMILES	TPT1 inhibitor	dFosB act	Rpn11 inh	ZTA DNA inh	NR3A LBD binder	EBNA-1 inh	caTPT1 confirm	RNase T1 counter
COC(=O)c1ccc(-n2cc(-c3ccc(OC)cc3)[nH]c2=S)cc1	38*	-10	30	1	-8	-5	31*	40*
COc1cccc(CNC(=O)CCc2nc3cc(S(=O)(=O)N4CCOCC4)ccc3n2C)c1	-3	-5	1	2	0	5	.	.
O=C(Cc1ccccc1)Nc1ccc(N2CCCC2)cc1	36*	68*	13	-6	-4	4	19	26*
O=C1S/C(=C\c2ccc(N3CCOCC3)o2)C(=O)N1Cc1c(F)cccc1Cl	148*	-9	.	7	0	-2	190*	174*
COc1ccc(CN2C(=O)c3ccccc3C(/C=N/OCc3ccc(Cl)cc3)C2=O)cc1 (stereo unspecified)	43*	-3	9	4	11*	0	65*	75*
Cc1ccc(S(=O)(=O)c2cc3c(=O)n4ccccc4nc3n(Cc3ccco3)c2=N)cc1C	25*	.	.	-4	-7	-8	18	21
CC(=O)Nc1cccc(C(=O)/C=C/c2ccc(N(C)C)cc2)c1	103*	2	.	1	18*	-6	100*	99*
Cn1cccc1/C=C1\SC(=S)N(NC(=O)c2ccccc2Cl)C1=O	87*	-8	.	13	-2	3	88*	106*
O/C(=C\c1ccc2ccccc2n1)c1ccncc1	53*	-2	22	1	-35	-1	81*	90*
O=C(NCC(O)c1ccccc1)c1ccc(Cl)c(S(=O)(=O)N2CCCC2)c1 (stereo unspecified)	-2	-10	4	6	2	-8	.	.
Cc1ccc(C)c(OCCC(=O)OCC(=O)Nc2ccc(N3CCOCC3)cc2)c1	1	-6	-7	-13	0	-6	.	.
COc1ccccc1N1C(=O)C2C(C(=O)c3ccccc3)=NN(c3ccc(Br)cc3)C2C1=O (stereo unspecified)	35*	.	22	-3	-1	-5	27*	41*
Cc1ccc(-n2cc(CN3CCN(C(=O)c4ncn[nH]4)CC3)c(-c3ccc(F)cc3)n2)cc1	-1	-4	6	3	-1	0	.	.
Cc1ccc(OCC(=O)NC2CCS(=O)(=O)C2)c([N+](=O)[O-])n1 (stereo unspecified)	-1	-1	-4	0	1	9	.	.
O=C(Nc1cccc(-c2nc3ncccc3o2)c1)c1sc2ccccc2c1Cl	8	-2	18	-1	1	15	.	.
CC1=C(C(=O)N2CCOCC2)CC(CC(=O)NCCN2CCOCC2)C(=O)N1Cc1ccc(F)cc1 (stereo unspecified)	.	.	-2	.	.	.	.	.
Cc1ccc(/C=C2\CCC3=C2OC(N)=C(C#N)C3c2ccc(C)cc2)cc1 (stereo unspecified)	122*	-3	.	17	-4	-11	121*	112*
N#Cc1c(Sc2ncc(C(F)(F)F)cc2Cl)nsc1C/C=N\OCc1c(F)cccc1Cl	36*	-11	.	-6	0	-1	20	33*
CCn1c2ccccc2c2cc(N)ccc21	26*	0	.	-6	-1	7	28*	40*
Cc1ccc(SCn2nnc3ccccc3c2=O)c(C)c1	-2	-2	-4	0	0	-5	.	.
Oc1c(/C=C/C=C/C=Nc2ccccc2)sc(=S)n1Cc1ccccc1	43*	.	.	5	10*	13	28*	39*
Oc1cccc(C2c3[nH]c4ccccc4c3CCN2Cc2ccoc2)c1 (stereo unspecified)	-3	-12	-1	-1	-1	-12	.	.
O=C(Cc1ccccc1F)NC1CCCN(Cc2ccc(Cl)cc2)C1 (stereo unspecified)	-4	-5	0	-13	-1	-4	.	.
CS(=O)(=O)N1N=C(c2cccs2)CC1c1ccco1 (stereo unspecified)	5	-9	18	0	-1	-1	.	.
CCc1nnc(NS(=O)(=O)c2ccc(Nc3ccc([N+](=O)[O-])c4nonc34)cc2)s1	27*	-5	39	-3	-3	1	33*	49*
